Experimental data published in the supplement of paper PMC11732987, “Enantioselective OTUD7B fragment discovery through chemoproteomics screening and high-throughput optimisation” (Communications Chemistry, 2025).

Tests used:
Experiment in all cases: log2 ratio of Biotin-Ahx-Ub-VS probe labelling (fragment/DMSO); higher = less target engagement (more negative = stronger competition), active = hit call of the paper (q ≤ 0.05, log2 ratio ≤ -1)
Details in all cases: compound concentration: 200 uM; treatment time: 3 h
USP42 = target: T1, USP42 (UniProt Q9H9J4)
T1 sequence (whole entry): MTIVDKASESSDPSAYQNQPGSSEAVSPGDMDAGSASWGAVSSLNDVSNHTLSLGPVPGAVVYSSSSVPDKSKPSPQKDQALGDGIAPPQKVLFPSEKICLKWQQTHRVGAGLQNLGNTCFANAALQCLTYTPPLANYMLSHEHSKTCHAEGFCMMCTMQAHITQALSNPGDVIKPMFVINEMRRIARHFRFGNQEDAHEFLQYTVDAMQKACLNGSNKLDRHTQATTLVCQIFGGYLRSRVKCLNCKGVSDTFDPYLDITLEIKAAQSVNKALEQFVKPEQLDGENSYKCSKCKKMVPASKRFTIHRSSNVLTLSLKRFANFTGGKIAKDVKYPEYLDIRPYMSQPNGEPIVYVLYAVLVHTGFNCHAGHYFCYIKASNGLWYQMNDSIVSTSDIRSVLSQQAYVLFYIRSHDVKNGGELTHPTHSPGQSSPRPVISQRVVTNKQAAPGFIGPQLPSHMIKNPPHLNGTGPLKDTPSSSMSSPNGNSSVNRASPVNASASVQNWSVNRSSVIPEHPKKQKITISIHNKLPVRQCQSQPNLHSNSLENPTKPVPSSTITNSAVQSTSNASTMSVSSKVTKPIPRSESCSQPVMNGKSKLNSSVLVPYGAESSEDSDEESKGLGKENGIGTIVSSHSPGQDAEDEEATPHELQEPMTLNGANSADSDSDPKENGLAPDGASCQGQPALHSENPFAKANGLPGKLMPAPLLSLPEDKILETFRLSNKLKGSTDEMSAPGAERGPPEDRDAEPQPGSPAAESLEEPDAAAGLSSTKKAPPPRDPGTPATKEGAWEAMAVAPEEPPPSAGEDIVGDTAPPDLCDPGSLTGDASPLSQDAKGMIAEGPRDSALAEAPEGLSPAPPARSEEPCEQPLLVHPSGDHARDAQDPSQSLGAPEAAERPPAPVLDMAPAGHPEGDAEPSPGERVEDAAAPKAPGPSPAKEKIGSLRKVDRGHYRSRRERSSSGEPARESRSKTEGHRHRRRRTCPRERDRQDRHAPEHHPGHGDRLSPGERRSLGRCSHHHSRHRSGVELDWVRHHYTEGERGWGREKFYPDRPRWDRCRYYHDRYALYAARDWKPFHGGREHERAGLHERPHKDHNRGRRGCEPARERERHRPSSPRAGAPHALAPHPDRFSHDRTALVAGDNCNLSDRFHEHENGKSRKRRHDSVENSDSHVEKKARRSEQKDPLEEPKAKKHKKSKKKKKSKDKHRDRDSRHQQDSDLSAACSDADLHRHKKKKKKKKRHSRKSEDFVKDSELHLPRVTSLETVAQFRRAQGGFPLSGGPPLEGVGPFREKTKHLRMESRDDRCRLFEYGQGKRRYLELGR
How it was run: (§1)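 The table lists average log2 ratios of fragment over vehicle, from an unpaired t-test on global-median-normalised Spectronaut label-free quantities. Proteins with ≥2 unique peptides were used. Samples were HEK293T lysate (495 µg) treated in triplicate with fragment at 200 µM or vehicle for 3 h, then with Biotin-Ahx-Ub-VS (0.5 µM final) for 1 h, with labelled DUBs NeutrAvidin-enriched and run by diaPASEF LC-MS/MS.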

USP46 = USP46 (UniProt P62068)
How it was run: as §1

USP47 = target: T2, USP47 (UniProt Q96K76)
T2 sequence (whole entry): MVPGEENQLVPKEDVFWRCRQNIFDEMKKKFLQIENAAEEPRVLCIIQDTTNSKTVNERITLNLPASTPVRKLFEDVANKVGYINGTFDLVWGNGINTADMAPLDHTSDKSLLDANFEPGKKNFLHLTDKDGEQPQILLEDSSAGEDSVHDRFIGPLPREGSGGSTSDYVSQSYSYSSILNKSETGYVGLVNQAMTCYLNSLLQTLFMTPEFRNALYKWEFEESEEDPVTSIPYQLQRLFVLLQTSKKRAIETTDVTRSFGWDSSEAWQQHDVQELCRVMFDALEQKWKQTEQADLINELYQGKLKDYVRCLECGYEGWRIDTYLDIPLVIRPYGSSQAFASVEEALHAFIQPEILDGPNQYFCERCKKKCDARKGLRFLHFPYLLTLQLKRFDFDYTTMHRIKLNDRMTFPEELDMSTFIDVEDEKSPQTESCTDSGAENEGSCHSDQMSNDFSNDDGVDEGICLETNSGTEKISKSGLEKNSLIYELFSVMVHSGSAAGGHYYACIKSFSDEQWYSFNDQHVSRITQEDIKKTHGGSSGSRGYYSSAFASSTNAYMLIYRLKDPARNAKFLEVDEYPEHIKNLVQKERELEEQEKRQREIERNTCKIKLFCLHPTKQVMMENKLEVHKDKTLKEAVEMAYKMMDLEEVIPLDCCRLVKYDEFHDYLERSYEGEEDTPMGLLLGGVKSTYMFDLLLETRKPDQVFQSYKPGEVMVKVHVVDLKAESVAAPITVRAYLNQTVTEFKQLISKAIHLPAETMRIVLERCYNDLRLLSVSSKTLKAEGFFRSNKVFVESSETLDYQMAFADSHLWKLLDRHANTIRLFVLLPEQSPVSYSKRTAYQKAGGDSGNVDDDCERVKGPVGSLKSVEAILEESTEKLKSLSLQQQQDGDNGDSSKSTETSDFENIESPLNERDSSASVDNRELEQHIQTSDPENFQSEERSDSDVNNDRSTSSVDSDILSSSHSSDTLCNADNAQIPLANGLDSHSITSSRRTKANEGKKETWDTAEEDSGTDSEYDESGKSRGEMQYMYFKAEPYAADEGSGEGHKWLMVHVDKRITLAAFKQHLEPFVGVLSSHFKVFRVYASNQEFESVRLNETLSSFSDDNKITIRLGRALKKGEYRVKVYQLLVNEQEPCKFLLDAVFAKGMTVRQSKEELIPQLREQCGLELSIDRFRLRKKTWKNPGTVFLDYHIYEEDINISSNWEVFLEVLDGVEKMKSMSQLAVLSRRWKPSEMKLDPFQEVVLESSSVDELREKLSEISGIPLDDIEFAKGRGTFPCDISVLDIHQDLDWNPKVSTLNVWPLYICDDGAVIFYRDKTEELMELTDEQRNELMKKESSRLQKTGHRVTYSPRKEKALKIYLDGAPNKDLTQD
How it was run: as §1

USP48 = target: T3, USP48 (UniProt Q86UV5)
T3 sequence (whole entry): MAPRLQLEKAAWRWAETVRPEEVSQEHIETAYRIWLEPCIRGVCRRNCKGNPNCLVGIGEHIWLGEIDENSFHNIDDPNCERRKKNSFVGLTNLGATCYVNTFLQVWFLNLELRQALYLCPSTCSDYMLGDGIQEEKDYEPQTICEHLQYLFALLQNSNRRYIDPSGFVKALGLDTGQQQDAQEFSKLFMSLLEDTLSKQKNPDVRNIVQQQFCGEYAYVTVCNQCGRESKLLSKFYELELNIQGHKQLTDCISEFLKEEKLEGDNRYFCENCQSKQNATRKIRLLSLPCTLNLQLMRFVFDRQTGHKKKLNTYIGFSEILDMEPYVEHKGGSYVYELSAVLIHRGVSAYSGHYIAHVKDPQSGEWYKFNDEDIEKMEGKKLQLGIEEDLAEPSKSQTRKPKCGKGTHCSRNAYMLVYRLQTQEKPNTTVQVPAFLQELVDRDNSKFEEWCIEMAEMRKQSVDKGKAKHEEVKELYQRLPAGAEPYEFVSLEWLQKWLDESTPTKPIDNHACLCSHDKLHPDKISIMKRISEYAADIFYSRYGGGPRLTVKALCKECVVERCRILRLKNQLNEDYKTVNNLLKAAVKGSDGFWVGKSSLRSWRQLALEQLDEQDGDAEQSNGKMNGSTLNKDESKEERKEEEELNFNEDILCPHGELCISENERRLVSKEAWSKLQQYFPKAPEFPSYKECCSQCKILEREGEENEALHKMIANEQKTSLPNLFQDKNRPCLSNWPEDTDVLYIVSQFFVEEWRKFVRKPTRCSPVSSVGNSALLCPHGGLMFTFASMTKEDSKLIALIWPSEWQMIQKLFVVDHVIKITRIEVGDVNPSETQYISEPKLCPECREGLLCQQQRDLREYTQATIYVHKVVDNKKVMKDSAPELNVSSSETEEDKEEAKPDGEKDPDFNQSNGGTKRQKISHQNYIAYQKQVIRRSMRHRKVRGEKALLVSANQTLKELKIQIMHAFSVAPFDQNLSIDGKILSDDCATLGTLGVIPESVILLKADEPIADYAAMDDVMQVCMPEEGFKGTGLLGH
How it was run: as §1

USP5 = target: T4, USP5 (UniProt P45974)
T4 sequence (whole entry): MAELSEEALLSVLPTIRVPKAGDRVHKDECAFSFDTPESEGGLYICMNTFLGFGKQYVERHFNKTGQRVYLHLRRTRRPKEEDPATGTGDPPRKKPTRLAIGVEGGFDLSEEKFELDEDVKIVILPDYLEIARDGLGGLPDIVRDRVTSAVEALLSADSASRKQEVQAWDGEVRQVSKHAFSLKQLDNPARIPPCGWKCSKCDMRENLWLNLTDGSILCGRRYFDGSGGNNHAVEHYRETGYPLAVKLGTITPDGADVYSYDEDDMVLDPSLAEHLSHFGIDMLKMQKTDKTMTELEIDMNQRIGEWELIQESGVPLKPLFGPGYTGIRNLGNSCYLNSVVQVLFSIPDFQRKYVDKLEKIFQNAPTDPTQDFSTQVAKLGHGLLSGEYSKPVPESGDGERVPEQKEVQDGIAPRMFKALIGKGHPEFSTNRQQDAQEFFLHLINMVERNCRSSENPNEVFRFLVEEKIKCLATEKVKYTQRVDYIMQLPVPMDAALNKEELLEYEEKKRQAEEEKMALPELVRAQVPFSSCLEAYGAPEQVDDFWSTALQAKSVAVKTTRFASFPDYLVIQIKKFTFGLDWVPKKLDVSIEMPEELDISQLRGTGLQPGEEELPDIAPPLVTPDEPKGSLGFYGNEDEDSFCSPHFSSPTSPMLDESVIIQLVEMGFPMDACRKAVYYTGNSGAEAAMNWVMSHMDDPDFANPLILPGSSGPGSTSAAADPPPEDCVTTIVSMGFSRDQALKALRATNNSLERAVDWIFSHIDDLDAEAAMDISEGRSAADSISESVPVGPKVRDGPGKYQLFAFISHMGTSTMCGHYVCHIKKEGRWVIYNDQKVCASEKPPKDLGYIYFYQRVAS
How it was run: as §1

USP54 = USP54 (UniProt Q70EL1)
How it was run: as §1

USP7 = USP7 (UniProt Q93009)
How it was run: as §1

USP8 = target: T5, USP8 (UniProt P40818)
T5 sequence (whole entry): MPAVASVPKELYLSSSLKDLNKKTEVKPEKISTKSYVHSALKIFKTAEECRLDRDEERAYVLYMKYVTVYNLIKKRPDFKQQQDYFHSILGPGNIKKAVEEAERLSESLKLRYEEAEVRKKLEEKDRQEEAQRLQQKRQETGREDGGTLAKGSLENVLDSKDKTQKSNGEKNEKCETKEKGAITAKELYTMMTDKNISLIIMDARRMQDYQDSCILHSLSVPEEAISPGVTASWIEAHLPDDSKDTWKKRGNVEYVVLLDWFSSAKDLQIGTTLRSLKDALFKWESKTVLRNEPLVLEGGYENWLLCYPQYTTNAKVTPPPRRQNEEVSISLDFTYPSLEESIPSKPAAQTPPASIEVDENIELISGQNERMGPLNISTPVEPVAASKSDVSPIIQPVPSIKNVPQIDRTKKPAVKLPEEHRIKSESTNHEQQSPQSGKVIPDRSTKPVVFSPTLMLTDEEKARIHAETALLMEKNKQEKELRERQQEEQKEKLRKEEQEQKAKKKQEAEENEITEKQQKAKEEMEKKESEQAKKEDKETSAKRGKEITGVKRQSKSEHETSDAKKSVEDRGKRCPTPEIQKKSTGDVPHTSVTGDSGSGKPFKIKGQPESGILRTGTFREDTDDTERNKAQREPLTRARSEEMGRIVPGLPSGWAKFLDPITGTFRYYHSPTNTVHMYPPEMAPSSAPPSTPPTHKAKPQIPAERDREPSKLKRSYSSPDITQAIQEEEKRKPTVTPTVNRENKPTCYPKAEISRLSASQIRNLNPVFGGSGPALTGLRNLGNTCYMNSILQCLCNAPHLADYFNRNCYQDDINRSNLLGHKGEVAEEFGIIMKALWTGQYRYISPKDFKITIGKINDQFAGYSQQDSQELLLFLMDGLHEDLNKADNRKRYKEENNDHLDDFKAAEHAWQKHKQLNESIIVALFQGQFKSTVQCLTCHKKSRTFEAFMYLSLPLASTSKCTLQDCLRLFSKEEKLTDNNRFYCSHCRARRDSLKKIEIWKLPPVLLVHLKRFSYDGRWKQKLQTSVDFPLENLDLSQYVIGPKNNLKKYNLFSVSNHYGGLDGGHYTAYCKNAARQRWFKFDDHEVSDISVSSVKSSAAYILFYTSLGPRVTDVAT
How it was run: as §1

USP9X = USP9X (UniProt Q93008)
How it was run: as §1

UniProt O00487 = target: UniProt O00487
How it was run: as §1

Measured: log2 ratio of Biotin-Ahx-Ub-VS probe labelling

USP54, sequence (Q70EL1 whole entry): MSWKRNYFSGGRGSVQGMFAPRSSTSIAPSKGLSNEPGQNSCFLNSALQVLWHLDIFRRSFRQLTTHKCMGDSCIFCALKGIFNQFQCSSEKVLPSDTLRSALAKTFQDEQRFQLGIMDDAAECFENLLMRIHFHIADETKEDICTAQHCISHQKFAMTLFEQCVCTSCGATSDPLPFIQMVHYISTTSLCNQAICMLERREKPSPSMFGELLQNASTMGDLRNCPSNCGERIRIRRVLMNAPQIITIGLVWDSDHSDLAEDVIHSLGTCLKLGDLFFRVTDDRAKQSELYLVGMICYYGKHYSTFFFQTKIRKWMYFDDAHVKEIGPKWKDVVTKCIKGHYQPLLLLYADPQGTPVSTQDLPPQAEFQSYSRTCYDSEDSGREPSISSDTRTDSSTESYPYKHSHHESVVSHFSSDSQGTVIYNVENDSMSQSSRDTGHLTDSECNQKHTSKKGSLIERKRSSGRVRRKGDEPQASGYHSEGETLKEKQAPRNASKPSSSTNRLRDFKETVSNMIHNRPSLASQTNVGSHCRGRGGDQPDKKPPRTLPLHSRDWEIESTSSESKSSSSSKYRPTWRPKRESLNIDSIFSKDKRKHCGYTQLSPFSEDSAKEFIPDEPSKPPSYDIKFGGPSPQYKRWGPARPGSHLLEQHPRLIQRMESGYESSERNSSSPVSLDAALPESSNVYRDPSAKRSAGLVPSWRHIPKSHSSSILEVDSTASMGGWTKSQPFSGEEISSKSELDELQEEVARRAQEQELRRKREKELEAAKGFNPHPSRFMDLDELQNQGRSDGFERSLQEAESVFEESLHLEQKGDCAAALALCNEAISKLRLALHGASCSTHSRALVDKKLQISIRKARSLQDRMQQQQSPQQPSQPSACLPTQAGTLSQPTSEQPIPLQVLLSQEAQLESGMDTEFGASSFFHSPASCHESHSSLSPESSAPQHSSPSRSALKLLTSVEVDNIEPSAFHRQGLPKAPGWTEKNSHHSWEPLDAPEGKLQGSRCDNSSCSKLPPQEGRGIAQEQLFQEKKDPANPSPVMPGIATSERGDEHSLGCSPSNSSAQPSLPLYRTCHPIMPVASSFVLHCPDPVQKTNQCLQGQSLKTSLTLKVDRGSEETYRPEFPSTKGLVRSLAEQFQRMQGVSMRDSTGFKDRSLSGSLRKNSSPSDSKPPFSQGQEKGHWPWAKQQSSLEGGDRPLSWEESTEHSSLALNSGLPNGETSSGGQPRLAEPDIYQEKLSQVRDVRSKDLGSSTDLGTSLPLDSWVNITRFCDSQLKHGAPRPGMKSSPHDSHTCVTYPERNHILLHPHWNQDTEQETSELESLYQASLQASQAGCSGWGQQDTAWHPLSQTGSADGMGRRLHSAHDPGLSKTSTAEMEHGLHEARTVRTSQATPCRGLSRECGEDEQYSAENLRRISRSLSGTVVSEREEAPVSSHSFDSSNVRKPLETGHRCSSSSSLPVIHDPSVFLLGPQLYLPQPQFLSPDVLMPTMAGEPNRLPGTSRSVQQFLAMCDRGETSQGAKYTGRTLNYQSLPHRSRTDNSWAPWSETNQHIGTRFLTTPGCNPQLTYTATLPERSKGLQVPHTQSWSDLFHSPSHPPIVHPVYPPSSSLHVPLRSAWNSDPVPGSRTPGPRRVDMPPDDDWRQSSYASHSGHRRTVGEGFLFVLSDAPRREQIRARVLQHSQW
USP9X, sequence (Q93008 whole entry): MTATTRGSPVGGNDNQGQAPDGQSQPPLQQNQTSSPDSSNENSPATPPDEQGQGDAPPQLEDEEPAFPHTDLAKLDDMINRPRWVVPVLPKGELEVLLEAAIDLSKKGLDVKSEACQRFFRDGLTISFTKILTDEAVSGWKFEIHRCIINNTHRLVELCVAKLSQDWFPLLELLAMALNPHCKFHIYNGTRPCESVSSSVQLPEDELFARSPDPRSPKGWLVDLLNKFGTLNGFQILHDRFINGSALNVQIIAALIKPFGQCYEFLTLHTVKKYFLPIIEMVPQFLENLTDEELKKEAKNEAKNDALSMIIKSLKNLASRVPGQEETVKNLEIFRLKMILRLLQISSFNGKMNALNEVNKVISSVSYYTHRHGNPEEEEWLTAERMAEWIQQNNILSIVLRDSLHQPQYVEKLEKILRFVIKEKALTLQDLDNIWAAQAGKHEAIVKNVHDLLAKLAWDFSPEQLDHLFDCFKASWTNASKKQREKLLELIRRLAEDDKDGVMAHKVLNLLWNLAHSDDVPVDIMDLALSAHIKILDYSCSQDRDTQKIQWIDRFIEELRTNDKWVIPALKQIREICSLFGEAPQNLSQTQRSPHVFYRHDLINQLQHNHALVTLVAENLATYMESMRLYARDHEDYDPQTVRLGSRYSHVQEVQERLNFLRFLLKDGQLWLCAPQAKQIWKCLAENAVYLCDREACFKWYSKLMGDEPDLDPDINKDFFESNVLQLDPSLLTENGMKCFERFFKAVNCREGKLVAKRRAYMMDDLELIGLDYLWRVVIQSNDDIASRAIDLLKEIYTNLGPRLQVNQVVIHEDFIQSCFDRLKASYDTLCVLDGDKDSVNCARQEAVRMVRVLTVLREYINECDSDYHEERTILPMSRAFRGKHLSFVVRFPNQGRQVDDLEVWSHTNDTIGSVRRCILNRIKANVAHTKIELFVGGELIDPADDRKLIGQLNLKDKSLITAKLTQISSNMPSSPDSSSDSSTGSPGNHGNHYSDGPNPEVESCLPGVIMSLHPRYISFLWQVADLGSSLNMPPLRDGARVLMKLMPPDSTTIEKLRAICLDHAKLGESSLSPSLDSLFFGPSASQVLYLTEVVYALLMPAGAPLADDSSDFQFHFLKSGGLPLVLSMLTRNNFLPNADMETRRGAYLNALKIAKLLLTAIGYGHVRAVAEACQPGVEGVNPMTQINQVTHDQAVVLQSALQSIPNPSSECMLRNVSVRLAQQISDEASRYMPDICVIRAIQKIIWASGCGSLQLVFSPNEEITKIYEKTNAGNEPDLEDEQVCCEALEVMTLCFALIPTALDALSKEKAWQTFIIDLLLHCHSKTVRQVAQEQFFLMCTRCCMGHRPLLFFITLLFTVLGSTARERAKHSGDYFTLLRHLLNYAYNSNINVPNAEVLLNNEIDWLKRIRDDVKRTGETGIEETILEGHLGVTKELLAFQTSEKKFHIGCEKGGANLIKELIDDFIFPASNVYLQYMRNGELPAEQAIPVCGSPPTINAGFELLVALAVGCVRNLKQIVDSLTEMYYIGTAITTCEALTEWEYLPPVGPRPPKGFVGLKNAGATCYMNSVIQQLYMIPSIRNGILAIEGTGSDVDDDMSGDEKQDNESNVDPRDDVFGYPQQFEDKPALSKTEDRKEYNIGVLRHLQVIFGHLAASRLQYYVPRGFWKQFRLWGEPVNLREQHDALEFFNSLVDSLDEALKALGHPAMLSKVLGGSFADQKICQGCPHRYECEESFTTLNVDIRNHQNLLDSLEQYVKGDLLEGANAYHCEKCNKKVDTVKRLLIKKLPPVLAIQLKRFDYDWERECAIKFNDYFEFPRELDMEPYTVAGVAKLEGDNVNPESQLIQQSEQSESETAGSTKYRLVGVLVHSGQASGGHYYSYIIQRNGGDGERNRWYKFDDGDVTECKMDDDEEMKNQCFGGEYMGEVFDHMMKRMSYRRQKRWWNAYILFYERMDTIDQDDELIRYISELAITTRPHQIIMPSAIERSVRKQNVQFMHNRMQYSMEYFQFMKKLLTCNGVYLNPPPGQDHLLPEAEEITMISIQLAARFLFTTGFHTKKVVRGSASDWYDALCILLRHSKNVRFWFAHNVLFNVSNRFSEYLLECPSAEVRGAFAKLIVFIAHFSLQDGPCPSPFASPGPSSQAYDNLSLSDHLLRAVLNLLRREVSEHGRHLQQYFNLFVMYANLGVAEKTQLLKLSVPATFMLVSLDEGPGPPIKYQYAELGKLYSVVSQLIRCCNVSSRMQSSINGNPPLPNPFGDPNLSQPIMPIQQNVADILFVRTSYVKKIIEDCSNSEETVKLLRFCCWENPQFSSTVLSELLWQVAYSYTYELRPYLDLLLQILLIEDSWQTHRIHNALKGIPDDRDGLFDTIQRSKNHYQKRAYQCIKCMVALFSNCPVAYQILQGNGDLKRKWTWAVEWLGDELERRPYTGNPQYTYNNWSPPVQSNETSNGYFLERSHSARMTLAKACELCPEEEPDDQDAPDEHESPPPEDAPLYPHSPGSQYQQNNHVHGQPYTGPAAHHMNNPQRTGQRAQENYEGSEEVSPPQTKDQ
USP46, sequence (P62068 whole entry): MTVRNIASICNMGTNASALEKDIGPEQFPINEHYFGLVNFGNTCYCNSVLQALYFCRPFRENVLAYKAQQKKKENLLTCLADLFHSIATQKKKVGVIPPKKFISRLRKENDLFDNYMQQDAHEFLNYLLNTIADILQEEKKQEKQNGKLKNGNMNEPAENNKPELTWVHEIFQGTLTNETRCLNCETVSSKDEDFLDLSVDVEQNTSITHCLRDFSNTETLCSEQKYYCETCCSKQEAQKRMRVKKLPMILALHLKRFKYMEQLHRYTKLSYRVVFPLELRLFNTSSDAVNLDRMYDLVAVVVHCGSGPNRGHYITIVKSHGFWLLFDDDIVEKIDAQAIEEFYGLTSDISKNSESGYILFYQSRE
UniProt O00487, sequence (O00487 whole entry): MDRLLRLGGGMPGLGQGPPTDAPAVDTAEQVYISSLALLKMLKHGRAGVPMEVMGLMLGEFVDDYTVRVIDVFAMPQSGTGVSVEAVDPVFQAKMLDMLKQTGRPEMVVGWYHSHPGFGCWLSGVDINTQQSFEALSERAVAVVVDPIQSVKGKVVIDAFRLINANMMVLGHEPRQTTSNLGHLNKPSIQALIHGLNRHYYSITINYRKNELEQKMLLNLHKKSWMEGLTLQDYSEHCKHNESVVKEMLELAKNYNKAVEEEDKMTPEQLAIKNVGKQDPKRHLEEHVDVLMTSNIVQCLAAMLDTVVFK

O=C(CCl)N1CCc2ccccc2C(O)C1 (stereo not given)
inactive: USP42 0.325 | USP46 -0.184 | USP47 0.0442 | USP48 -0.682 | USP5 -0.103 | USP54 0.265 | USP7 -0.687 | USP8 -0.372 | USP9X -0.333 | UniProt O00487 -0.0272
